Results published in PubChem BioAssay (NCI).
The panel holds about 79,000 compounds, 15% with a hit somewhere; the sample as a whole holds those more often. Active and inactive are the calls of the source. No stated cut-off is given here; in the data, active means growth inhibition above about 70%; inactive means the rest. Where a SMILES comes first, the peptide text is derived from it. [ ]: non-standard residue; d: D form. The star is where a group is joined. ξ: configuration not given here. Boc = CC(C)(C)OC(=O)*; ξV = CC(C)C(N)C(=O)O; OBn = c1ccc(CO*)cc1

test: NCI Yeast Anticancer Drug Screen. Data for the rad50 strain (AID 155);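 further: 0% = growth of vehicle-only cultures of the same strain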; conditions: S. cerevisiae rad50 strain growth inhibition; at 50.0 µM; hits give high values
Method in brief: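 Compounds were tested on a yeast strain with an engineered DNA damage repair alteration; the reported value is growth inhibition normalised to vehicle treatment.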

Structure (SMILES) | growth inhibition
CCCOCC(O)CNCCNCC(O)COCCC (stereo unspecified) | 4.1% (inactive)
COc1ccc2c(=O)c(O)c(-c3ccccc3)oc2c1 | 22.8% (inactive)
CC1(C)OC(=O)N=C1c1ccc(F)cc1 | -9.3% (inactive)
CCOC(=O)[C@H]1CSC[C@@H](C(=O)OC)N1 | -13.6% (inactive)
O=[N+]([O-])c1ccccc1C1N2CCCCC2[C@@H]2c3[nH]c4ccccc4c3CCN12 (stereo partly specified) | 0.2% (inactive)
CCOC(=O)c1nc2ccc(C(F)(F)F)cc2[nH]c1=O | -23.9% (inactive)

test: NCI Yeast Anticancer Drug Screen. Data for the mec2-1 strain (AID 157); conditions: S. cerevisiae mec2-1 strain, at 50.0 µM, hits give high values
Method in brief: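 Cells of the genetically defined mec2-1 yeast strain are incubated with test compound. Inhibition of growth is calculated against vehicle-treated controls.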

Structure (SMILES) | growth inhibition
COC(=O)NCP(=O)(CNC(=O)OC)CNC(=O)OC | 1.4% (inactive)
O=C(N/N=C/c1ccc(O)cc1)C1CCCO1 (stereo unspecified) | 26.5% (inactive)
Cc1ccccc1NC(=O)C(=O)Cc1nc2ccccc2s1 | -8.7% (inactive)
NS(=O)(=O)c1ccc(Nc2c3ccccc3nc3ncccc23)cc1 | 7.35% (inactive)
CSc1ccc(Nc2ncnc(N)n2)cc1 | 5.6% (inactive)
CC1(C)OC1(C(=O)C=[N+]=[N-])c1ccccc1 (stereo unspecified) | -17.8% (inactive)
COC(=O)CCc1c(C)[nH]c(C(=O)OC(C)(C)C)c1C | 9.3% (inactive)
COc1cc(NCCNCC(C)(C)C)c2ncccc2c1 | 18.7% (inactive)
N#CCCNC1CCCCC1 | 4% (inactive)
CC(=NNC(=S)Nc1ccccc1)c1cccc(C(C)=NNC(=S)Nc2ccccc2)n1 | -7.55% (inactive)
CC12CCC(=O)C=C1CCC1C2C(=O)CC2(C)C1CCC2(O)C(=O)Cn1c(=O)[nH]cc(F)c1=O (stereo unspecified) | -5.8% (inactive)
COc1cc(C2c3cc4c(cc3OC(N3CCCCC3)C2C)OCO4)cc(OC)c1O (stereo unspecified) | -14.3% (inactive)
CC(=O)NC(Cc1cc(I)c(OC(C)=O)c(I)c1)C(=O)O (stereo unspecified) | -16.8% (inactive)
C=CCCC1CN2CCc3cc(OC)c(OC)cc3C2CC1=O (stereo unspecified) | 16.1% (inactive)
c1ccc2cc(SSc3ccc4ccccc4c3)ccc2c1 | -23.8% (inactive)
CCCCCC(=C/c1ccccc1)/C=N/N1CCN(/N=C/C(=C/c2ccccc2)CCCCC)CC1 | 10.8% (inactive)
Cc1cc2nc(N3CCCCC3)n(C3OC(CO)C(O)C3O)c2cc1C (stereo unspecified) | 10.2% (inactive)
O=c1[nH]cc(SSc2c[nH]c(=O)[nH]c2=O)c(=O)[nH]1 | 15.7% (inactive)
O=C1CN(c2cccc(Cl)c2)C(=O)CN1CCN1CC(=O)N(c2cccc(Cl)c2)CC1=O | -11.7% (inactive)
COc1cc(OC)cc(N(C)Cc2cnc3nc(N)nc(N)c3c2C)c1 | 11.7% (inactive)

Structure (SMILES) | growth inhibition
Cc1ccc(S(=O)(=O)NNCCC#N)cc1 | 6.05% (inactive)
C1#CCSCC#CCSC1 | 3.4% (inactive)
Clc1ccc(/C=C/c2nc3ccccc3s2)cc1Cl | -23.6% (inactive)
Cc1c(NC=O)c(=O)n(-c2ccccc2)n1C | -33% (inactive)
Nc1ncnc2c1ccn2C1OC2COP(=O)(O)OC2C1O (stereo unspecified) | -31.4% (inactive)
CC(/C=C/C=C/C=C/C=C/C=C/C(O)=C1/C(=O)C(CCC(=O)O)N(C)C1=O)=C\C(C)C(OC1CC(O)C(O)C(C)O1)C(C)C (stereo unspecified) | -28.6% (inactive)
COc1cccc(-c2nnc(-c3cccc(OC)c3)o2)c1 | -12.1% (inactive)
COc1ccc2c(C#N)cc3c4ccccc4ncc3c2c1 | 7% (inactive)
CC(=O)CC(=O)NCc1ccccc1 | -15.9% (inactive)
CC(O)c1ccccc1Br (stereo unspecified) | -15.1% (inactive)
O=C(NC(Cc1ccccc1)C(=O)O)c1ccccc1 (stereo unspecified) | 4.9% (inactive)
CC(C)C(NC(=O)OC(C)(C)C)C(=O)NCC(=O)OCc1ccccc1 (stereo unspecified) (Boc-[ξV]-Gly-OBn) | -36% (inactive)
CCN(CC)C(=O)C1C(C=C(C)C)C1(C)C (stereo unspecified) | 20.4% (inactive)
CCC/C(=C(\C)c1ccccc1)c1ccccc1 | 33.6% (inactive)
CCCOCC(O)CNCCNCC(O)COCCC (stereo unspecified) | -2.7% (inactive)
COc1ccc2c(=O)c(O)c(-c3ccccc3)oc2c1 | -18.9% (inactive)
CC1(C)OC(=O)N=C1c1ccc(F)cc1 | 7.7% (inactive)
CCOC(=O)[C@H]1CSC[C@@H](C(=O)OC)N1 | -4.7% (inactive)
O=[N+]([O-])c1ccccc1C1N2CCCCC2[C@@H]2c3[nH]c4ccccc4c3CCN12 (stereo partly specified) | -11.9% (inactive)
CCOC(=O)c1nc2ccc(C(F)(F)F)cc2[nH]c1=O | -14.2% (inactive)
